Usually Inhibition stands for the percentage by which the read-out fell short of the control. A high value points to strong suppression.

Consider 40 compounds from ChEMBL document CHEMBL1157539, “Thousands of chemical starting points for antimalarial lead identification” (Nature, 2010).

Structures are written as SMILES.

The subject of one assay is Plasmodium falciparum. The assay can be described thus: GSK_TCMDC: Inhibition of Plasmodium falciparum 3D7 in whole red blood cells, using parasite LDH activity as an index of growth. Test compounds present at 2uM. It is filed as functional.
As to `CCNc1cc(C(=O)N[C@@H](Cc2ccccc2)[C@H](O)CNC2(C)CCCCC2)cc(N2CCCCS2(=O)=O)c1.Cl`, the Inhibition was 100%.

On to `CCC1(CC)N=C(N)N=C(N)C1c1ccc(Cl)c(Cl)c1.Cl` (stereo not given), for which the Inhibition was 98%.

With `N#Cc1ccc(CN2CCC(Oc3ccc(NC(=O)c4ccsc4)cc3Cl)C2)cc1.O=C(O)C(F)(F)F` (stereo not given), the Inhibition is 88%.

Consider `Cc1ccc(NC(=O)c2ccc3ncccc3c2)cc1OC1CCN(Cc2ccsc2)C1.O=C(O)C(F)(F)F` (stereo not given), for which the Inhibition came to 88%.

`Cc1cc2cc(NC(=O)Nc3ccnc4ccccc34)ccc2n1C.Cl` returned an Inhibition of 90%.

As to `COc1cc2c(cc1S(=O)(=O)c1ccc(NC(=O)Nc3ccc(F)cc3)cc1)CCN(C)CC2.Cl`, the Inhibition turned out to be 99%.

In turn, `Cc1nc2nc(N)nc(N)c2c(C)c1Cc1ccc(C(N)=O)cc1.Cl` returned an Inhibition of 97%.

Regarding `COc1ccc(CCNCCCCCCNCCc2ccccc2Cl)cc1OC.Cl`, the Inhibition amounted to 96%.

The compound `Oc1ccc(CCNc2nc(N/N=C/c3ccc(Cl)cc3)nc(N3CCNCC3)n2)cc1` yielded an Inhibition of 100%.

The compound `COc1ccc2nccc(N3CCC(NCCNCc4cc5c(cn4)OCCO5)C3)c2n1.Cl` (stereo not given) registered an Inhibition of 99%.

`CCN(CC)CCOc1ccc(Nc2ncc3cc(-c4c(Cl)cccc4Cl)c(=O)n(C)c3n2)cc1` [PD-0166285] returned an Inhibition of 90%.

In turn, `NCC1CCCN1Cc1ccc(-c2ccc(-c3nc4cc(C(F)(F)F)ccc4[nH]3)cc2)cc1.O=C(O)C(F)(F)F` (stereo not given) yielded an Inhibition of 100%.

On to `Cc1ccc(O)cc1Nc1c(C(N)=O)cnc2ccc(-c3cncs3)cc12`, for which the Inhibition worked out at 100%.

The compound `Cc1noc(=O)c2ccc(NC(=O)C(O)(CSc3ccccc3)CC(C)C)cc12` (stereo not given) gave an Inhibition of 99%.

`CCNc1cc(C)nc(Nc2ccc(NC(=O)c3ccccc3)cc2)n1` gave an Inhibition of 100%.

In turn, `CON(C)C(=O)[C@@H](CCCCNC(=O)OCc1ccccc1)NC(=O)OC(C)(C)C` came in with an Inhibition of 98%.

`COc1cc(F)c2nccc([C@@H](O)CN3CCC(NCc4cc5c(cc4F)OCCO5)CC3)c2c1`: the Inhibition is 99%.

In turn, `CC(C)CCNC(=O)C1Cc2c([nH]c3cc(Cl)ccc23)C2(CCN(CCc3ccccc3)CC2)N1` (stereo not given) displayed an Inhibition of 100%.

`COc1cccc(-c2nn(C)c3sc(C(=O)Nc4cccnc4)cc23)c1`: the Inhibition is reported as 86%.

`CCNc1cc(C(=O)N[C@@H](Cc2ccccc2)[C@H](O)CNC(C)(C)CCCC(C)C)cc(N2CCCCS2(=O)=O)c1.O=CO` came in with an Inhibition of 98%.

For `Cc1cc(N[C@@H](Cc2ccccc2)C(=O)NCCc2ccccc2)nc(NCCc2ccccc2)n1.O=C(O)C(F)(F)F`, the Inhibition was determined as 100%.

Consider `Cl.O=C(Nc1ccc(Cl)c(Cl)c1)Nc1ccc2nccc(N3CCNCC3)c2c1`, for which the Inhibition is 99%.

Take `COc1ccc(Nc2nccc(N3CCC(NC(=O)c4cc5ccccc5s4)C3)n2)cc1` (stereo not given): the Inhibition is listed as 99%.

For `COc1cc(-c2nc(-c3ccncc3)c(-c3ccc4c(c3)CCC4=NO)[nH]2)ccc1OCCN1CCCCC1.Cl`, the Inhibition is on record as 100%.

Regarding `COc1c(C2CCN(CCCCNC(=O)C=Cc3cc4cc(Cl)ccc4o3)CC2)ccc2c1CCCC2`, the Inhibition turned out to be 87%.

For `COc1cc(Nc2nccc(N3CCC(NC(=O)C4COc5ccccc5O4)C3)n2)cc(OC)c1OC` (stereo not given), the Inhibition came to 90%.

`O=C(NCc1ccccc1)Nc1cccc(-c2cccc(-c3nc4cc(C(F)(F)F)ccc4[nH]3)c2)c1` gave an Inhibition of 95%.

For `CN1C(=C2SC(=Nc3ccc4ncccc4c3)N(Cc3ccccc3)C2=O)Sc2ccc(Cl)cc21`, the Inhibition worked out at 99%.

Consider `Cc1ccccc1C1CCN(C2CCC(NC(=O)/C=C/c3cc(F)ccc3F)CC2)CC1` (stereo not given), for which the Inhibition amounted to 85%.

The compound `O=C(CNC(=O)c1ccc(O)cc1)Nc1ccc(-c2cccc(-c3nc4cc(C(F)(F)F)ccc4[nH]3)c2)cc1` came in with an Inhibition of 92%.

As for `CNC(=O)COC(=O)c1c2c(nc3ccccc13)C(=Cc1ccc3c(c1)OCO3)CCC2`, the Inhibition came to 83%.

With `O=C(Nc1ccc(OC2CCN(Cc3ccsc3)CC2)c(Cl)c1)c1cccs1.O=C(O)C(F)(F)F`, the Inhibition is 94%.

With `O=C(O)C(F)(F)F.c1ccc2[nH]c(-c3ccc(-c4ccc(CNCC5CCCO5)cc4)s3)nc2c1` (stereo not given), the Inhibition is 100%.

Turning to `CCCCCCCC1CC(CC(=O)Nc2ccnc3ccc(OC)cc23)CN1C(=O)OC(C)(C)C` (stereo not given), the Inhibition is given as 100%.

In turn, `Cc1cccnc1Nc1nc(-c2ccccn2)cs1` showed an Inhibition of 96%.

Compound `CN1CCN(c2ccnc3ccc(NC(=O)Cc4ccc(Br)c5ccccc45)cc23)CC1` gave an Inhibition of 96%.

The compound `Cc1ccc(NC(=O)C2CCC2)cc1-c1ccc(C(=O)NCC2CC2)cc1` had an Inhibition of 98%.

Consider `Cc1cc2nc(-c3ccc(C(=O)NCc4ccc(C(C)(C)C)cc4)cc3)[nH]c2cc1C`, for which the Inhibition is 100%.

`COc1ccc(NC(=O)/C=C/c2ccc(-c3ccccc3)cc2)cc1N1CCN(C)CC1.O=C(O)C(=O)O` displayed an Inhibition of 90%.

On to `O=c1c2ccccc2[nH]c2nc3ccccc3c(Nc3ccccc3)c12`, for which the Inhibition came to 98%.

A further assay concerns Plasmodium falciparum. Kind of assay: GSK_TCMDC: Inhibition of Plasmodium falciparum Dd2 in whole red blood cells, using parasite LDH activity as an index of growth. Test compounds present at 2uM. It counts as functional.
Compound `CCNc1cc(C(=O)N[C@@H](Cc2ccccc2)[C@H](O)CNC2(C)CCCCC2)cc(N2CCCCS2(=O)=O)c1.Cl` displayed an Inhibition of 98%.

Compound `CCC1(CC)N=C(N)N=C(N)C1c1ccc(Cl)c(Cl)c1.Cl` (stereo not given) yielded an Inhibition of 20%.

Take `N#Cc1ccc(CN2CCC(Oc3ccc(NC(=O)c4ccsc4)cc3Cl)C2)cc1.O=C(O)C(F)(F)F` (stereo not given): the Inhibition was found to be 79%.

`Cc1ccc(NC(=O)c2ccc3ncccc3c2)cc1OC1CCN(Cc2ccsc2)C1.O=C(O)C(F)(F)F` (stereo not given): the Inhibition came to 49%.

In turn, `Cc1cc2cc(NC(=O)Nc3ccnc4ccccc34)ccc2n1C.Cl` displayed an Inhibition of 33%.

As to `COc1cc2c(cc1S(=O)(=O)c1ccc(NC(=O)Nc3ccc(F)cc3)cc1)CCN(C)CC2.Cl`, the Inhibition is listed as 55%.

Take `Cc1nc2nc(N)nc(N)c2c(C)c1Cc1ccc(C(N)=O)cc1.Cl`: the Inhibition came out at 0%.

Consider `COc1ccc(CCNCCCCCCNCCc2ccccc2Cl)cc1OC.Cl`, for which the Inhibition was determined as 3%.

For the compound `Oc1ccc(CCNc2nc(N/N=C/c3ccc(Cl)cc3)nc(N3CCNCC3)n2)cc1`, the Inhibition is 68%.

In the case of `COc1ccc2nccc(N3CCC(NCCNCc4cc5c(cn4)OCCO5)C3)c2n1.Cl` (stereo not given), the Inhibition was 3%.

For the compound `CCN(CC)CCOc1ccc(Nc2ncc3cc(-c4c(Cl)cccc4Cl)c(=O)n(C)c3n2)cc1` [PD-0166285], the Inhibition is given as 91%.

Compound `NCC1CCCN1Cc1ccc(-c2ccc(-c3nc4cc(C(F)(F)F)ccc4[nH]3)cc2)cc1.O=C(O)C(F)(F)F` (stereo not given) returned an Inhibition of 98%.

Regarding `Cc1ccc(O)cc1Nc1c(C(N)=O)cnc2ccc(-c3cncs3)cc12`, the Inhibition worked out at 99%.

For the compound `Cc1noc(=O)c2ccc(NC(=O)C(O)(CSc3ccccc3)CC(C)C)cc12` (stereo not given), the Inhibition was 89%.

Consider `CCNc1cc(C)nc(Nc2ccc(NC(=O)c3ccccc3)cc2)n1`, for which the Inhibition was 63%.

The compound `CON(C)C(=O)[C@@H](CCCCNC(=O)OCc1ccccc1)NC(=O)OC(C)(C)C` yielded an Inhibition of 0%.

Regarding `COc1cc(F)c2nccc([C@@H](O)CN3CCC(NCc4cc5c(cc4F)OCCO5)CC3)c2c1`, the Inhibition was 45%.

With `CC(C)CCNC(=O)C1Cc2c([nH]c3cc(Cl)ccc23)C2(CCN(CCc3ccccc3)CC2)N1` (stereo not given), the Inhibition came out at 55%.

The compound `COc1cccc(-c2nn(C)c3sc(C(=O)Nc4cccnc4)cc23)c1` displayed an Inhibition of 34%.

`CCNc1cc(C(=O)N[C@@H](Cc2ccccc2)[C@H](O)CNC(C)(C)CCCC(C)C)cc(N2CCCCS2(=O)=O)c1.O=CO` displayed an Inhibition of 98%.

`Cc1cc(N[C@@H](Cc2ccccc2)C(=O)NCCc2ccccc2)nc(NCCc2ccccc2)n1.O=C(O)C(F)(F)F` returned an Inhibition of 57%.

`Cl.O=C(Nc1ccc(Cl)c(Cl)c1)Nc1ccc2nccc(N3CCNCC3)c2c1` yielded an Inhibition of 62%.

The compound `COc1ccc(Nc2nccc(N3CCC(NC(=O)c4cc5ccccc5s4)C3)n2)cc1` (stereo not given) gave an Inhibition of 86%.

For `COc1cc(-c2nc(-c3ccncc3)c(-c3ccc4c(c3)CCC4=NO)[nH]2)ccc1OCCN1CCCCC1.Cl`, the Inhibition came out at 80%.

For the compound `COc1c(C2CCN(CCCCNC(=O)C=Cc3cc4cc(Cl)ccc4o3)CC2)ccc2c1CCCC2`, the Inhibition was 19%.

Turning to `COc1cc(Nc2nccc(N3CCC(NC(=O)C4COc5ccccc5O4)C3)n2)cc(OC)c1OC` (stereo not given), the Inhibition came to 58%.

For `O=C(NCc1ccccc1)Nc1cccc(-c2cccc(-c3nc4cc(C(F)(F)F)ccc4[nH]3)c2)c1`, the Inhibition is given as 30%.

`CN1C(=C2SC(=Nc3ccc4ncccc4c3)N(Cc3ccccc3)C2=O)Sc2ccc(Cl)cc21` came in with an Inhibition of 75%.

With `Cc1ccccc1C1CCN(C2CCC(NC(=O)/C=C/c3cc(F)ccc3F)CC2)CC1` (stereo not given), the Inhibition stood at 36%.

`O=C(CNC(=O)c1ccc(O)cc1)Nc1ccc(-c2cccc(-c3nc4cc(C(F)(F)F)ccc4[nH]3)c2)cc1` yielded an Inhibition of 47%.

In turn, `CNC(=O)COC(=O)c1c2c(nc3ccccc13)C(=Cc1ccc3c(c1)OCO3)CCC2` gave an Inhibition of 36%.

For `O=C(Nc1ccc(OC2CCN(Cc3ccsc3)CC2)c(Cl)c1)c1cccs1.O=C(O)C(F)(F)F`, the Inhibition was 93%.

`O=C(O)C(F)(F)F.c1ccc2[nH]c(-c3ccc(-c4ccc(CNCC5CCCO5)cc4)s3)nc2c1` (stereo not given) yielded an Inhibition of 87%.

In the case of `CCCCCCCC1CC(CC(=O)Nc2ccnc3ccc(OC)cc23)CN1C(=O)OC(C)(C)C` (stereo not given), the Inhibition was 34%.

With `Cc1cccnc1Nc1nc(-c2ccccn2)cs1`, the Inhibition is 99%.

`CN1CCN(c2ccnc3ccc(NC(=O)Cc4ccc(Br)c5ccccc45)cc23)CC1`: the Inhibition was found to be 99%.

In the case of `Cc1ccc(NC(=O)C2CCC2)cc1-c1ccc(C(=O)NCC2CC2)cc1`, the Inhibition is given as 3%.

Take `Cc1cc2nc(-c3ccc(C(=O)NCc4ccc(C(C)(C)C)cc4)cc3)[nH]c2cc1C`: the Inhibition is 59%.

Turning to `COc1ccc(NC(=O)/C=C/c2ccc(-c3ccccc3)cc2)cc1N1CCN(C)CC1.O=C(O)C(=O)O`, the Inhibition was 46%.

In turn, `O=c1c2ccccc2[nH]c2nc3ccccc3c(Nc3ccccc3)c12` returned an Inhibition of 97%.
